Proliferation data for 18 compounds are collected here from the supplement of paper PMC12045047.

Counter-ions that a name gives are not always drawn.

The assay deals with primary human airway basal cells (HBEC, luciferase-transduced). The assay can be described thus: proliferation (luciferase bioluminescence) Z score relative to plate mean; higher = more proliferation / more cells, active = 1.96 or more. To be noted: donor: 1, library: ENZO Libraries, 4 days. The protocol: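 Primary human bronchial epithelial (airway basal) cells from two donors, lentivirally transduced with pHIV-Luc-ZsGreen, were seeded at 2000 cells/well in 384-well plates in FAD medium with ENZO or Prestwick library compounds and cultured for 4 days. Luciferin was then added and bioluminescence was read as a measure of cell number. Relative light units were converted to Z scores against the plate, and the mean of triplicate wells is reported.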

As for `O=C(NCCCCN1CCOCC1)c1cc2ccccc2o1`, the proliferation was -0.215 (inactive) (0.5 µM) and -0.00355 (inactive) (5 µM).
Turning to `Cc1ccc(C(=O)c2cc(/C=C/C(=O)NO)n(C)c2)cc1`, the proliferation (0.5 µM) is -0.0732 (inactive) and the proliferation (5 µM) was -0.0538 (inactive).
For `CCCCCCCCCC(=O)N[C@@H](CCCN=C(N)N)C(=O)N[C@H](C(=O)N[C@@H](CCCCN)C(=O)N[C@@H](CCCN=C(N)N)C(=O)CCl)C(C)C` the same measures were 0.21 (inactive) and 0.0695 (inactive).
In the case of `Oc1cc(O)cc(/C=C/c2ccc(O)c(O)c2)c1` [Piceatannol], the proliferation was -0.115 (inactive) (0.5 µM) and 1.52 (inactive) (5 µM).
For `O=C(O)CNC(=O)C(CS)Cc1ccccc1` (racemic) [DL-Thiorphan] the same measures were 0.124 (inactive) and -0.0316 (inactive).
For `Nc1c(O)cc(O)cc1C=Cc1ccc(O)cc1` [Aminoresveratrol sulfate] the same measures were 0.00314 (inactive) and 1.56 (inactive).
For `O=c1cc(N2CCOCC2)oc2c(-c3ccccc3)cccc12` the same measures were -0.437 (inactive) and -0.857 (inactive).
For the compound `N#C/C(=C\c1ccc(O)c(O)c1)C(=O)NCc1ccccc1`, the proliferation is 0.366 (inactive) (0.5 µM) and -0.179 (inactive) (5 µM).
In the case of `CCOC(=O)[C@H](CCc1ccccc1)N[C@@H](C)C(=O)N1CCC[C@H]1C(=O)O` [Enalapril], the proliferation (0.5 µM) is -0.154 (inactive) and the proliferation (5 µM) is -0.126 (inactive).
For the compound `Nc1nc2ncnc-2c[nH]1` [2-Aminopurine], the proliferation is -0.301 (inactive) (0.5 µM) and -0.296 (inactive) (5 µM).
For `COc1cc(/C=C(\C#N)C(N)=O)cc(CSc2nc3ccccc3s2)c1O` the same measures were -0.428 (inactive) and -0.258 (inactive).
For `CCOC(=O)c1ccc(OC(=O)CCCCCNC(=N)N)cc1` [Gabexate mesylate] the same measures were -0.301 (inactive) and 0.0316 (inactive).
For `N[C@H](C(=O)O)[C@@H]1CC(Cl)=NO1` [Acivicin] the same measures were -0.75 (inactive) and -1.56 (inactive).
For `CC(C)C[C@H](NC(=O)N[C@H](C(=O)N[C@@H](CCC(N)=O)C(=O)N[C@@H](C)C=O)[C@@H]1CCNC(=N)N1)C(=O)O` [Elastatinal], the proliferation (0.5 µM) was -0.455 (inactive) and the proliferation (5 µM) is -0.0211 (inactive).
Take `CC(C)c1cnc(NC(=O)Cc2ccccc2)s1`: the proliferation was 0.304 (inactive) (0.5 µM) and 0.142 (inactive) (5 µM).
For `O=Nc1ccc(O)c2ncccc12` the same measures were -0.683 (inactive) and -1.09 (inactive).
For `C=CC(=O)c1ccc2ccccc2c1` the same measures were 0.129 (inactive) and -0.357 (inactive).
Take `Cc1ccc(S(=O)(=O)N[C@@H](Cc2ccccc2)C(=O)CCl)cc1`: the proliferation is, setting by setting: (0.5 µM) -0.621 (inactive); (5 µM) -0.67 (inactive).
